# Results from PubChem BioAssay (EPA / NIEHS).
# Calls of active or inactive are those of the source. How the source made its calls: active means hit-call score of the fitted dose curve at least 0.9, where 1 is the maximum; inactive means score below 0.9.
# Read-out: urokinase plasminogen activator (uPA), PLAU (gene 5328)
# Experiment: BSK_BE3C_uPA: BioMAP Diversity Plus: BE3C Assay for urokinase plasminogen activator (uPA) Biomarker Activity (AID 2283038);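 on outcome: uPA protein level quantified by ELISA in cell cultures; uPA read one day after compound addition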
# Conditions: primary human bronchial epithelial cells; actives raise or lower the signal
# Outline: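 Human primary bronchial epithelial cells were exposed to chemical for 24 h, then uPA levels were measured by ELISA. Responses were fitted bidirectionally against DMSO as negative control and baseline. Parallel SRB staining of total protein gauged overt cytotoxicity.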
SMILES,outcome,AC50
CC(C)(C)OOC(C)(C)CCC(C)(C)OOC(C)(C)C,inactive,–
c1ccc2c(c1)oc1ccccc12,inactive,–
Nc1ccc([N+](=O)[O-])cc1,inactive,–
Nc1ccc(Oc2ccc(N)cc2)cc1,inactive,–
COC(=O)c1ccccc1N,inactive,–
c1ccc2c(c1)-c1cccc3cccc-2c13,inactive,–
O=C(O)C1C2CCC(O2)C1C(=O)O (stereo not drawn),inactive,–
O=P(OCCCl)(OCCCl)OCCCl,inactive,–
CC(C)(OOC(C)(C)c1ccccc1)c1ccccc1,inactive,–
CC(C)N(Cc1ccccc1)C(=O)C(C)(C)C,inactive,–
CS(=O)(=O)NC(=O)c1cc(Oc2ccc(C(F)(F)F)cc2Cl)ccc1[N+](=O)[O-],inactive,–
[O-][Cl+]O,inactive,–
CCN(CC)CCO,inactive,–
O=C(Oc1ccc(Br)cc1)N1CCN2CCC1CC2,inactive,–
O=[N+]([O-])C(Br)(CO)CO,–,4.02 µM (active)
c1ccc(C2CO2)cc1 (stereo not drawn),inactive,–
c1ccc(N=Nc2ccccc2)cc1,inactive,–
Oc1ccc2ccc3cccc4ccc1c2c34,inactive,–
CCC[CH2][Sn]([Cl])([CH2]CCC)[CH2]CCC,–,0.148 µM (active)
COP(=S)(OC)SCN1C(=O)c2ccccc2C1=O,inactive,–
[Cl-].[Cl-].[Hg+2],–,31.6 µM (active)
CCN(CC)N=O,inactive,–
Nc1ccc(N=Nc2ccccc2)cc1,inactive,–
CCOC(=O)[C@]1(c2ccccc2)Oc2ccccc2[C@@H]1N,inactive,–
c1ccc(NNc2ccccc2)cc1,inactive,–
CCCCCOC(=O)c1ccccc1C(=O)OCCCCC,inactive,–
CCCCCCCCOC(=O)c1ccc(C(=O)OCCCCCCCC)c(C(=O)OCCCCCCCC)c1,inactive,–
O=[N+]([O-])c1ccc(Oc2ccc(Cl)cc2Cl)cc1,inactive,–
